The compounds below were run on HepG2 (assay: GSK_TCMDC: Percent inhibition of human HepG2 cell line. Test compounds present at 10uM.).
Assay type: functional
`CN1CCC(N2CCN(Cc3ccc(-c4ccc(-c5nc6cc(F)ccc6[nH]5)s4)cc3)CC2)CC1.O=C(O)C(F)(F)F` was tested, and the Inhibition was 62%.
For `O=C(O)C(F)(F)F.c1cc(CN2CCC(CCN3CCCCC3)CC2)cc(-c2cccc(-c3nc4ccccc4[nH]3)c2)c1`, the Inhibition was 95%.
Work on `O=C(NCCCCCN1CCC(c2c[nH]c3ccccc23)CC1)Nc1ccc(Br)cc1` yielded an Inhibition of 24%.
`CCn1c(Cc2ccccc2)nnc1SCC(=O)N1c2ccccc2Sc2ccccc21` gave an Inhibition of 0%.
With `Br.CC(CCON1C(N)=NC(N)=NC1(C)C)c1ccc(Cl)c(Cl)c1` (stereo unspecified) the Inhibition was 60%.
For `C=C(C)Cn1cc(C2CCN(CCCCNC(=O)c3sc(-c4ccc(Cl)cc4Cl)nc3CO)CC2)c2ccccc21`, the Inhibition was 22%.
With `COc1ccc(Cn2c(Nc3cccc(C(F)(F)F)c3)nc3cc(C(=O)NCCN4CCCC4)ccc32)cc1Cl` the Inhibition was 11%.
Work on `Cc1sc(CNCCCNc2cc(=O)c3ccccc3[nH]2)cc1Br` yielded an Inhibition of 12%.
`O=C(Cn1c(CCc2cccc(F)c2F)nc(=O)c2ccccc21)N(CCN1CCCCC1)Cc1ccc(-c2ccc(C(F)(F)F)cc2)cc1.O=C(O)C(O)C(O)C(=O)O` gave an Inhibition of 32%.
In the case of `Cc1ccccc1CNc1nccc(NCCC(=O)Nc2ccccc2)n1.O=C(O)C(F)(F)F`, the Inhibition is reported as 16%.
Work on `O=C(O)C(F)(F)F.Oc1ccc(CCNc2nc(NCCCOc3ccccc3-c3cccnc3)nc(N3CCNCC3)n2)cc1` yielded an Inhibition of 10%.
Work on `C(=N\Nc1nccc2sc(-c3cccnc3)cc12)/c1ccncc1` yielded an Inhibition of 65%.
Compound `O=C(Nc1ccc(Cl)cc1)N[C@H]1CCN(CCCCCNC(=O)C2CC2c2ccc(Cl)c(Cl)c2)C1` (stereo partly specified) has an Inhibition of 24%.
For `CCN(CC)c1nc(-c2ccccc2)cc(-c2ccccc2)c1C#N`, the Inhibition was 0%.
`N#Cc1ccc(N[C@@H](CC2CCCCC2)C(=O)NCc2cc(Cl)cc(Cl)c2)c2ccccc12.O=C(O)C(F)(F)F` showed an Inhibition of 34%.
In the case of `Nc1ncc(-c2ccc(F)cc2)c2ccc(-c3cccc(F)c3)cc12`, the Inhibition is reported as 34%.
`OC(c1ccccc1)C1CN(Cc2ccccc2)CCC1(O)c1ccccc1` (stereo unspecified) showed an Inhibition of 4%.
Work on `CCNc1cc(C(=O)NC(Cc2ccccc2)C(O)CNC(C)(C)CCCC(C)C)c(F)c(N2CCCS2(=O)=O)c1.O=CO` (stereo unspecified) yielded an Inhibition of 0%.
With `OCCc1ccc(Nc2nccc(-c3nnc4ccccn34)n2)cc1` the Inhibition was 63%.
With `Cc1ccc2ncc(Cl)c(CCN3CCC(NCc4ccc5c(n4)NC(=O)CS5)CC3)c2n1.Cl` the Inhibition was 13%.
For `CN1CCCC(CN2CCN(Cc3ccc(-c4ccc(-c5nc6cc(F)ccc6[nH]5)s4)cc3)CC2)C1.O=C(O)C(F)(F)F` (stereo unspecified), the Inhibition was 73%.
`CCC(C)(C)c1ccc(Oc2ccc(NC(=O)Nc3ccc(Cl)c(Cl)c3)cc2)cc1` was tested, and the Inhibition was 13%.
Compound `CCOc1ccc2c(=NN=Cc3ccc(OC)c(OC)c3)cc(C)[nH]c2c1` has an Inhibition of 22%.
`Cc1cc(C(=O)CN2C(=O)NC(C)(c3ccc4ccccc4c3)C2=O)c(C)n1Cc1ccco1` (stereo unspecified) showed an Inhibition of 12%.
`Cc1ccc(C)c2sc(N(CCCn3ccnc3)C(=O)c3ccco3)nc12.Cl` was tested, and the Inhibition was 28%.
For `CN(C)CC(O)C(O)(c1ccccc1)c1ccc(F)cc1.Cl` (stereo unspecified), the Inhibition was 0%.

Source: ChEMBL document CHEMBL1157539, “Thousands of chemical starting points for antimalarial lead identification” (Nature, 2010)
